# Measured values published in the supplement of paper PMC3334620.
# In all, about 33,000 sequences were measured (“E-score (-0.5 to 0.5)”: median about -0.04, highest 2% from about 0.36 on). The full list was thinned out, with the highest values kept by preference.
# Molecular target: T1, Hmlalpha2 (UniProt P0CY09)
# T1 sequence: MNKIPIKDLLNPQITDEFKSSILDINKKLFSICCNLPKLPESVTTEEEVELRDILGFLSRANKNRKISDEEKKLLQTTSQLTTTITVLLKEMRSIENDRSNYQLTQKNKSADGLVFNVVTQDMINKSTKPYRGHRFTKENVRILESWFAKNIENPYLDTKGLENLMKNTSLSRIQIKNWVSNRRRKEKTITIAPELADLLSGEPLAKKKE
# Test: PBM E-score (8-mer binding enrichment) (E-score (-0.5 to 0.5)); higher = stronger / more preferred TF binding
# Details: protein concentration: 200 nM; construct: GST-full length
# Experimental: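 Universal 'all 10-mer' protein binding microarrays (Agilent AMADID 015681) probed with GST-tagged S. cerevisiae TFs (full-length or DBD) made by in vitro transcription/translation (PURExpress), about 100-200 nM. Bound TF was detected with fluorescent anti-GST. Each ungapped 8-mer (which stands for itself and its reverse complement) is scored by the PBM enrichment score (E-score), a modified Wilcoxon-Mann-Whitney statistic from -0.5 to +0.5, computed with the Universal PBM Analysis Suite. Scale: above 0.35 generally sequence-specific binding.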
row,Sequence,PBM E-score
1,CGTTTAAG,-0.102
2,AATTACAA,0.436
3,ACATGACA,0.412
4,AGCGTAAG,-0.106
5,CGATCTCA,-0.0804
6,GAGAATAC,0.242
7,GTGCGTAA,0.406
8,AGGAAAGG,-0.238
9,AAGTTTCC,0.0351
10,CACCGGCG,-0.12
11,CGTTACAC,0.385
12,GTGAAGCA,-0.113
13,GTGGGCGA,-0.04
14,ATGGGACG,-0.19
15,ATTAAAAA,0.249
16,ATCAAGTG,-0.0416
17,CGTTTACA,0.452
18,GAGATTCC,-0.218
19,ATCTCACC,-0.126
20,AGTCTGCC,-0.184
21,ACACGCCT,0.374
22,ATACGGCA,0.103

row,Sequence,PBM E-score
1,GGCTCTTA,-0.184
2,ATTAACCC,0.0714
3,ACTAACCC,0.0236
4,GCGCGTTA,0.372
5,AAACGATG,0.0541
6,TCTACAAA,0.252
7,GGTGTTAA,0.361
8,ATCTTGTG,-0.0105
9,AAAATCGT,0.0614
10,CTGTCAAA,0.18
11,CGGTGGAG,-0.362
12,AAGCGGGG,-0.0783
13,AGTCTAGG,-0.15
14,AGTACAGG,0.134
15,CCACGCAC,-0.0131
16,AAATTACT,0.209
17,TGCTCTAA,-0.134
18,AAGTAAAG,0.0486
19,GAGGAGAA,-0.191
20,AACTGCTA,-0.0585
21,ACCTAACT,0.00114
22,CTACACAG,0.421

row,Sequence,PBM E-score
1,TGCTGTAA,0.17
2,AACTCTTG,-0.084
3,AGTGCATA,0.1
4,AAGCGTCT,-0.232
5,AGCAATGG,-0.0784
6,AATACGCG,0.399
7,GGTTCTCA,-0.0328
8,ACCTAGCC,-0.205
9,ATTTTACG,0.31
10,ACTGTGTC,0.174
11,TCAATACA,0.372
12,ACGCAAAA,0.145
13,CGTAAACA,0.394
14,AATACAAT,0.249
15,AATACGCC,0.0351
16,CCATGCTA,0.0439
17,CTTGTAGA,0.253
18,ATGGCGCC,-0.249
19,ACATGTAG,0.459
20,CTGGGAGA,-0.262
21,TCGGAGCA,-0.279
22,ACACTACT,0.105

row,Sequence,PBM E-score
1,ACCAACAA,0.198
2,ATTGAGCA,0.0182
3,CGATTAAC,0.149
4,CTGTAATC,0.243
5,TACATACA,0.443
6,ACACGCTG,0.355
7,GAACGATC,-0.0263
8,AGTATGTA,0.394
9,ATACAACA,0.355
10,CCACATGG,-0.0738
11,ACATTGCG,0.249
12,CCAGGCAA,-0.265
13,GGCCATGA,-0.217
14,GCATAAGC,0.119
15,AAGTTCCC,-0.296
16,CCTACACG,0.393
17,AGACTAAA,-0.0357
18,GACATGTC,0.327
19,ATTTACCA,0.21
20,AAGAGCGA,-0.2
21,TTGTCAAA,0.262
